The source of these data is PubChem BioAssay (EPA / NIEHS).

Records with an inconclusive call do not appear. Calls of active or inactive are those of the source. How the source made its calls, unless noted: active means hit-call score of the fitted dose curve at least 0.9, where 1 is the maximum; inactive means score below 0.9.

Test [1] is described as follows: ATG_PBREM_CIS: Attagene CIS-FACTORIAL HepG2 Assay for human Phenobarbital-responsive Enhancer Module (PBREM) (AID 2282955). Conditions: HepG2 PBREM cis-reporter, Attagene multiplexed transcription; actives raise or lower the signal. An outline of the steps: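 HepG2 cells transiently transfected with multiple cis-regulated reporter transcription units; endogenous factor activity at the PBREM element measured as reporter mRNA 24 h after dosing, via RT-PCR and capillary electrophoresis of fluorescent fragments; bidirectional fitting versus DMSO.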

The target of test [2] is Paired box protein Pax-6 (Homo sapiens) (UniProt P26367). The test can be described thus: ATG_Pax6_CIS: Attagene CIS-FACTORIAL HepG2 Assay for human Paired Box 6 (PAX6) (AID 2282956). Conditions: HepG2 CIS-FACTORIAL PAX6 reporter transcription, RNA readout; actives raise or lower the signal. In outline: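 Read-out is reporter transcript level, measured by RT-PCR with fluorescent primer extension and capillary electrophoresis after 24 h dosing of transfected HepG2 cells. Activity in either direction fitted relative to DMSO control.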
Chain of Paired box protein Pax-6 (Homo sapiens) (P26367 whole entry, looked up): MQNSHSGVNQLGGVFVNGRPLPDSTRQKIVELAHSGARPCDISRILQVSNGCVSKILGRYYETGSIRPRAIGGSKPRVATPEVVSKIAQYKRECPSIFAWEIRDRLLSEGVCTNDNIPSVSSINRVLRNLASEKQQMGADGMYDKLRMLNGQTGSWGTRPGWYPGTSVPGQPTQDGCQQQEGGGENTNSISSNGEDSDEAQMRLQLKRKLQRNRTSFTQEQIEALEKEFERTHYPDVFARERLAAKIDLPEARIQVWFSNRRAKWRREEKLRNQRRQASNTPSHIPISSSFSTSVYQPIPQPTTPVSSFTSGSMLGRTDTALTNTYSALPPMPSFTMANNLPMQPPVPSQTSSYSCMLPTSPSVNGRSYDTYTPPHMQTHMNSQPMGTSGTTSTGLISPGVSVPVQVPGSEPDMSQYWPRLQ

The nature of test [3]: ATG_PXRE_CIS: Attagene CIS-FACTORIAL HepG2 Assay for human Pregnane X Receptor Element (PXRE) (AID 2282957). Conditions: HepG2 Attagene CIS-FACTORIAL PXRE reporter, mRNA; actives raise or lower the signal. An outline of the steps: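 Endogenous transcription factor activity in HepG2 was gauged through induction of reporter mRNA driven by a cis-regulating promoter element, sampled 24 h post-treatment. Activity was fitted in both directions against DMSO negative control.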

Test [4] can be described thus: ATG_PPRE_CIS: Attagene CIS-FACTORIAL HepG2 Assay for human Peroxisome Proliferator-activated Response Element (PPRE) (AID 2282958). Conditions: HepG2 PPRE cis-element reporter, Attagene transcription factor profiling; actives raise or lower the signal. An outline of the steps:
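HepG2 cells transiently transfected with multiplexed cis-element reporter units measure endogenous transcription factor activity. After 24 h compound exposure, reporter mRNA is quantified by RT-PCR, 6-FAM labeling, HpaI digestion and capillary electrophoresis; bidirectional fits are made against DMSO baseline.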

Test [5] is described as follows: ATG_Sox_CIS: Attagene CIS-FACTORIAL HepG2 Assay for human SRY-box transcription factor (SOX) (AID 2282960). The settings on record: HepG2 Attagene cis-factorial SOX reporter, mRNA; actives raise or lower the signal. In outline:
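HepG2 cells transiently transfected with cis-element-driven multiple reporter transcription units, dosed 24 h; reporter mRNA measured by RT-PCR, FAM labelling, HpaI digestion and capillary electrophoresis. Bidirectional fit versus DMSO baseline.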

Test [6] can be described thus: ATG_SREBP_CIS: Attagene CIS-FACTORIAL HepG2 Assay for human Sterol Regulatory Element Binding (SREBP) (AID 2282962). Conditions: HepG2 Attagene cis-factorial SREBP reporter, mRNA; actives raise or lower the signal. An outline of the steps:
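Endogenous SREBP activity read as cis-element-driven reporter transcript in transiently transfected HepG2, 24 h post-dosing; quantified via RT-PCR plus capillary electrophoresis of fluorescent fragments. Gain or loss of signal fitted relative to DMSO baseline.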

The target of test [7] is Signal transducer and activator of transcription 3 (Homo sapiens) (UniProt P40763). The test can be described thus: ATG_STAT3_CIS: Attagene CIS-FACTORIAL HepG2 Assay for human Signal Transducer and Activator of Transcription 3 (STAT3) (AID 2282963). Conditions: HepG2, Attagene cis-factorial STAT3 reporter transcription; actives raise or lower the signal. An outline of the steps:
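Readout is reporter transcript quantified by RT-PCR and capillary electrophoresis, with 6-FAM primer extension and HpaI digestion. Total RNA is taken 24 h after dosing transiently transfected HepG2 carrying cis-regulated reporter units. Bidirectional fit against DMSO.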

A short description of test [8]: ATG_TA_CIS: Attagene CIS-FACTORIAL HepG2 Assay for human TA Basal Promoter (AID 2282964). The settings on record: HepG2 Attagene CIS-factorial TA basal promoter reporter; actives raise or lower the signal. In outline:
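Read-out: fluorescent reporter-transcript fragments resolved by capillary electrophoresis after RT-PCR and HpaI digestion. Source: HepG2 cells carrying transiently transfected multi-reporter cis constructs, treated 24 h. Endpoint fitted bidirectionally relative to DMSO.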

Test [9] in a line: ATG_TCF_b_cat_CIS: Attagene CIS-FACTORIAL HepG2 Assay for human T-Cell-Factor with beta-catenin (TCF/b-cat) (AID 2282965). Conditions: HepG2 TCF/beta-catenin cis-reporter transcription, actives raise or lower the signal. In outline:
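Measured: reporter mRNA in HepG2 transiently transfected with cis-promoter reporter units, 24 h after chemical addition. Fitting was bidirectional, DMSO as negative control.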

Test [10] in a line: ATG_TAL_CIS: Attagene CIS-FACTORIAL HepG2 Assay for human TAL Basal Promoter (AID 2282966).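 Further: background control endpoint measuring basal TAL promoter reporter mRNA not a specific factor.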 The settings on record: HepG2 Attagene cis-factorial TAL promoter reporter; actives raise or lower the signal. In outline:
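Endogenous transcription-factor activity is sensed in HepG2 cells through transfected cis-promoter reporter constructs. After 24 h dosing, reporter transcripts are quantified by RT-PCR and capillary electrophoresis. Gain or loss of signal is fitted relative to DMSO.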

The nature of test [11]: ATG_VDRE_CIS: Attagene CIS-FACTORIAL HepG2 Assay for human Vitamin D Receptor Element (VDRE) (AID 2282968). Conditions: HepG2 VDRE cis-reporter transcription, actives raise or lower the signal. In outline: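 Readout is VDRE-driven reporter mRNA reflecting endogenous factor activity in human HepG2 cells, sampled 24 h post-dose. Quantification used labelled RT-PCR products separated by capillary electrophoresis; bidirectional analysis relative to DMSO.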

Test [12] addresses Nuclear receptor subfamily 1 group I member 3 (Homo sapiens) (UniProt Q14994). The test can be described thus: ATG_CAR_TRANS: Attagene TRANS-FACTORIAL HepG2 Assay for human Constitutive Androstane Receptor (CAR) (AID 2282969; active means hit-call score of the fitted dose curve at least 0.9, where 1 is the maximum;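 further: activators raise reporter mRNA above DMSO so AC50 marks induction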). The settings on record: HepG2 Attagene TRANS-FACTORIAL CAR reporter. In outline:
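Signal is reporter mRNA induction relative to DMSO, measured 24 h after dosing by RT-PCR with fluorescent primer extension and capillary electrophoresis. Human HepG2 liver cells carried transiently transfected chimeric NR-Gal4/GAL4-UAS reporter constructs.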

Test [13] deals with Estrogen receptor (Homo sapiens) (UniProt P03372). The test can be described thus: ATG_ERa_TRANS: Attagene TRANS-FACTORIAL HepG2 Assay for human Estrogen Receptor alpha (ERa) (AID 2282970; active means hit-call score of the fitted dose curve at least 0.9, where 1 is the maximum). The settings on record: HepG2 Attagene TRANS ERa GAL4 reporter, mRNA. An outline of the steps: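 Transfected HepG2 cells carrying GAL4-UAS-driven reporter units were dosed for 24 hours. Total RNA was reverse-transcribed, reporter sequences PCR-amplified, FAM-labelled, HpaI-digested and resolved by capillary electrophoresis. Increases over DMSO control defined activity.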
Chain of Estrogen receptor (Homo sapiens) (P03372 whole entry, looked up, the tested form may be a part): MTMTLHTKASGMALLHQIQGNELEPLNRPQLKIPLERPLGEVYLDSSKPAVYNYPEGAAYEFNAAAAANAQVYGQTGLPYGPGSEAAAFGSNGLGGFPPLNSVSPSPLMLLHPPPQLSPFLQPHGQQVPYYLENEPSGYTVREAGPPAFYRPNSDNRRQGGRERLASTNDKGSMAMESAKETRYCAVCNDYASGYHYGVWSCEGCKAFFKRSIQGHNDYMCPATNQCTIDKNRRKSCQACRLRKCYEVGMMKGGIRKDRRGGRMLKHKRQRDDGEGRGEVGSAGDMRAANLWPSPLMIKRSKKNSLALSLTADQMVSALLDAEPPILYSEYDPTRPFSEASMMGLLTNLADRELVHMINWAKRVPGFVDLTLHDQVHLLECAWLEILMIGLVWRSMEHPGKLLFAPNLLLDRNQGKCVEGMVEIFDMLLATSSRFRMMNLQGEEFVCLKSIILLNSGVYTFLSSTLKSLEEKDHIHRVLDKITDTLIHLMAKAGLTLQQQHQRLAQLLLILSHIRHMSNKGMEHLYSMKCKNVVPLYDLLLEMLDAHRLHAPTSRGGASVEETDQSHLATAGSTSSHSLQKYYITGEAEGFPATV

In test [14] the target is Steroid hormone receptor ERR1 (Homo sapiens) (UniProt P11474). Put plainly: ATG_ERRa_TRANS: Attagene TRANS-FACTORIAL HepG2 Assay for human Estrogen-Related Receptor alpha (ERRa) (AID 2282971; active means hit-call score of the fitted dose curve at least 0.9, where 1 is the maximum). The settings on record: HepG2 Attagene TRANS reporter, ERRa transactivation. An outline of the steps: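 HepG2 cells were transiently transfected with multiple GAL4-UAS reporter units, then dosed with compound for 24 h. Total RNA was reverse-transcribed, reporter cDNA PCR-amplified and fluorescently labelled, and fragments resolved by capillary electrophoresis; induction was compared with DMSO.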
Chain of Steroid hormone receptor ERR1 (Homo sapiens) (P11474 whole entry, looked up, the tested form may be a part): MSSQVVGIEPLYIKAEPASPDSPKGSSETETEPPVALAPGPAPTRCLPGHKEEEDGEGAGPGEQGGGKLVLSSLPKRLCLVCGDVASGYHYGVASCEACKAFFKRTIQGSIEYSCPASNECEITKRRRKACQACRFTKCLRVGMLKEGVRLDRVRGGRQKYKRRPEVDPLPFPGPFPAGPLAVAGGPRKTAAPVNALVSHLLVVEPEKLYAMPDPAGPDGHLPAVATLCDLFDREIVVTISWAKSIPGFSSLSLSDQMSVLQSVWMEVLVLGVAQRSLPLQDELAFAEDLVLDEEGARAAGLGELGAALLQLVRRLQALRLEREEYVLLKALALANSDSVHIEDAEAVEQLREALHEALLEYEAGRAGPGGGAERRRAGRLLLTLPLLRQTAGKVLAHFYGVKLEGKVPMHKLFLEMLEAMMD

Test [15] is described as follows: ATG_M_19_TRANS: Attagene TRANS-FACTORIAL HepG2 Assay for M19 Transcription Factor (Internal Marker) (AID 2282974; active means hit-call score of the fitted dose curve at least 0.9, where 1 is the maximum). Conditions: HepG2 Attagene TRANS-FACTORIAL M19 internal marker reporter. In outline: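 HepG2 cells transiently transfected with multiple GAL4-UAS reporter transcription units were exposed to chemicals for 24 h. Reporter mRNA was read by RT-PCR, 6-FAM primer extension, HpaI digestion and capillary electrophoresis; gain of signal fitted relative to DMSO.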

The nature of test [16]: ATG_RORE_CIS: Attagene CIS-FACTORIAL HepG2 Assay for human RAR-related Orphan Receptor Element (RORE) (AID 2282959). Conditions: HepG2 Attagene cis-factorial RORE reporter, mRNA; actives raise or lower the signal. In outline:
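HepG2 cells transiently transfected with multiple cis-element reporter transcription units, exposed to chemical for 24 h. Reporter mRNA quantified by RT-PCR, 6-FAM primer-extension labeling, HpaI digestion and capillary electrophoresis; bidirectional fit versus DMSO baseline.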

The target of test [17] is Transcription factor Sp1 (Homo sapiens) (UniProt P08047). Put plainly: ATG_Sp1_CIS: Attagene CIS-FACTORIAL HepG2 Assay for human Specificity Protein 1 (Sp1) (AID 2282961). Conditions: HepG2 Sp1 cis-reporter transcription, actives raise or lower the signal. An outline of the steps: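 HepG2 cells transiently transfected with multiple reporter transcription units driven by cis-regulatory elements; Sp1-responsive reporter mRNA measured 24 h after dosing by RT-PCR and capillary electrophoresis fluorescence, fitted bidirectionally against DMSO baseline.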
Chain of Transcription factor Sp1 (Homo sapiens) (P08047 whole entry, looked up): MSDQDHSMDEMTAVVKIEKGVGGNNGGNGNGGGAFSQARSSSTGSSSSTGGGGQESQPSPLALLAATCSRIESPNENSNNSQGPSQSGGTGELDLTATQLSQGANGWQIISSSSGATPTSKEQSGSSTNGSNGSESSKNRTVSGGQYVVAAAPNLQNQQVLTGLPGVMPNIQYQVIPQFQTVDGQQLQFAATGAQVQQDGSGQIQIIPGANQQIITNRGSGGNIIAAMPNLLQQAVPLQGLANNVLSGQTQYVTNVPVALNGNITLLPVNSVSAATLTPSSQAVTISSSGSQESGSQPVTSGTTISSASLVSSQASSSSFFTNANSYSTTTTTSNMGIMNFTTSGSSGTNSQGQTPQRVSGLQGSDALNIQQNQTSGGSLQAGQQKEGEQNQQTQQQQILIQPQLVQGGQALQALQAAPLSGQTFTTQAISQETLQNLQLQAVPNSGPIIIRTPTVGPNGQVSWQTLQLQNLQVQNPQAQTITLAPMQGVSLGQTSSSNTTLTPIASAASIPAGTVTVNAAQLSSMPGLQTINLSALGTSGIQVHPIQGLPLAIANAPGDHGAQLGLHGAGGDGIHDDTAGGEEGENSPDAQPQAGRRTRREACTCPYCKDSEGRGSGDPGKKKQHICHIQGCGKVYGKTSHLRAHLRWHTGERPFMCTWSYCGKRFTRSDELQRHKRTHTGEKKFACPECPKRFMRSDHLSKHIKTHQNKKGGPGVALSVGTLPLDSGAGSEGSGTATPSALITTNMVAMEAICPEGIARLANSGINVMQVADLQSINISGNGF

Test [18] addresses X-box-binding protein 1 (Homo sapiens) (UniProt P17861). The test can be described thus: ATG_Xbp1_CIS: Attagene CIS-FACTORIAL HepG2 Assay for human X-box Binding Protein 1 (XBP1) (AID 2282972). The settings on record: HepG2 XBP1 cis-element reporter, Attagene multiplex; actives raise or lower the signal. In outline:
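Reporter transcripts were quantified by RT-PCR with fluorescent primer extension and capillary electrophoresis after 24 h chemical exposure. Cells: transiently transfected HepG2 carrying cis-regulated reporter constructs; data fitted bidirectionally relative to DMSO.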

A short description of test [19]: ATG_TGFb_CIS: Attagene CIS-FACTORIAL HepG2 Assay for human Transforming Growth Factor (TGF) (AID 2282967). Conditions: HepG2 Attagene CIS TGFb reporter, mRNA transcription; actives raise or lower the signal. An outline of the steps:
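Transient MRTU transfection of HepG2 (FuGene 6). Dose 24 h. TriZol RNA, oligo(dT) RT, PCR, 6-FAM primer extension, HpaI cut, CE. Bidirectional fit, DMSO = baseline.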

A short description of test [20]: ATG_GAL4_TRANS: Attagene TRANS-FACTORIAL HepG2 Assay for GAL4 (Internal Marker) (AID 2282976; active means hit-call score of the fitted dose curve at least 0.9, where 1 is the maximum). The settings on record: HepG2 Attagene TRANS GAL4 internal marker reporter. In outline: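 Fluorescence from capillary electrophoresis of labelled RT-PCR products quantifies reporter mRNA induction after 24 h dosing of HepG2 cells carrying transfected GAL4-UAS reporter transcription units. Vehicle DMSO serves as baseline.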

Chain of X-box-binding protein 1 (Homo sapiens) (P17861 whole entry, looked up): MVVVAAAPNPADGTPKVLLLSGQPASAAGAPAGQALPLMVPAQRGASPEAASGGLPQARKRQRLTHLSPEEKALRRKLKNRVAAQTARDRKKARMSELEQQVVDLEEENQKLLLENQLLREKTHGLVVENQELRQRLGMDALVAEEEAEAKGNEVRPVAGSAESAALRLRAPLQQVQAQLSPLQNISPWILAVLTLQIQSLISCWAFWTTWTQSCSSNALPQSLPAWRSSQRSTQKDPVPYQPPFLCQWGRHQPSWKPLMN
Chain of Signal transducer and activator of transcription 3 (Homo sapiens) (P40763 whole entry, looked up): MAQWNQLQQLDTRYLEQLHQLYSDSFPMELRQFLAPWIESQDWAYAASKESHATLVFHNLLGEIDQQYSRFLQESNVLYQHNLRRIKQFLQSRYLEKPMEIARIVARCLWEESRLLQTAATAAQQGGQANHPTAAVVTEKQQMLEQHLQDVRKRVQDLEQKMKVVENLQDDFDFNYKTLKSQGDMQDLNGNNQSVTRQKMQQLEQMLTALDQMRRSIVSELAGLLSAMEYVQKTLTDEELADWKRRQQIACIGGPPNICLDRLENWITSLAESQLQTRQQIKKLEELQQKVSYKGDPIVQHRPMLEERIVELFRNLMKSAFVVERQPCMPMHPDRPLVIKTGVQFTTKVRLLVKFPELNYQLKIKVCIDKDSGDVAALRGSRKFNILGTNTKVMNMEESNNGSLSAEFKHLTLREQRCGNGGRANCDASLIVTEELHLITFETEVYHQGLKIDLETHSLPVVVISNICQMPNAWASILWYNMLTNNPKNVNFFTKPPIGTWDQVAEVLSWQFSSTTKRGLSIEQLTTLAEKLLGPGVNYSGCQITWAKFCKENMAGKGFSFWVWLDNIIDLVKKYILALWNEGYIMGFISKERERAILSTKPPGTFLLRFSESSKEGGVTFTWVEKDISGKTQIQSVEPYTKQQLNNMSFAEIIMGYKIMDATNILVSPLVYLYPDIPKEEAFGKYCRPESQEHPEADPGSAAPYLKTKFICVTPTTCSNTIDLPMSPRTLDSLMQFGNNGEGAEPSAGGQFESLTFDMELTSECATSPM
Chain of Nuclear receptor subfamily 1 group I member 3 (Homo sapiens) (Q14994 whole entry, looked up, the tested form may be a part): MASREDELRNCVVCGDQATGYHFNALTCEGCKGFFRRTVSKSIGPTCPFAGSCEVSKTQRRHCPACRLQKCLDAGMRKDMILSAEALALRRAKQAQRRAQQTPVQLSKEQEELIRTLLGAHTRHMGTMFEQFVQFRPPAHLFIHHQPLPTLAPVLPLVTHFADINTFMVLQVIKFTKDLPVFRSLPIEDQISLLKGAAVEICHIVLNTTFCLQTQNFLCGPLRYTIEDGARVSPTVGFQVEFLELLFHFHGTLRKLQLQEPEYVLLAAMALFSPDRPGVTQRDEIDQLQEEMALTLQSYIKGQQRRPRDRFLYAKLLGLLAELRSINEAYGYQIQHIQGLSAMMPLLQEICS

With `C=CC(=O)OCCCCCCOC(=O)C=C`, the result in test [1], in test [3], in test [4], in test [5], in test [7] and in test [8] was inactive. The molecule was classed as inactive in [9], in [10], in test [12], in test [13], in [14] and in [15]. For the same molecule, the AC50 was 75.7 µM (active) in test [2], 100 µM (active) in [6] and 25.6 µM (active) in test [11].

As for `CN(C)Cc1cc(CN(C)C)c(O)c(CN(C)C)c1`, the outcome in [1], in test [2], in [3], in [16], in test [5] and in [17] was inactive. Also, the result in [6], in test [7], in [8], in test [9], in test [10] and in test [13] was inactive. For the same molecule, the molecule was called inactive in test [18].

In the case of `CCCC(CC)c1ccccc1` (stereo unspecified), the outcome in test [1], in [2], in test [16], in test [5], in [7] and in test [8] was inactive. Besides, the molecule was classed as inactive in test [9], in test [10], in test [19], in [11], in test [12] and in [18]. Further, in test [15], the call was inactive. The AC50 was 36.2 µM (active) in test [3], 180 µM (active) in test [17], 164 µM (active) in test [6] and 55.3 µM (active) in [13].

On to `C=CC(C)(CCC=C(C)C)OC(=O)C=Cc1ccccc1` (stereo unspecified), for which the result in test [1], in test [2], in [4], in test [5], in test [6] and in [7] was inactive. Also, the result in [9], in [10], in test [19], in test [11] and in test [18] was inactive. Also, the AC50 was 1.82 µM (active) in [3] and 7.3 µM (active) in test [13].

Turning to `CC1=C(O)C(=O)C(C)O1` (stereo unspecified), the result in [1], in [2], in test [3], in test [16], in [5] and in [17] was inactive. The molecule was called inactive in test [6], in test [7], in test [8], in test [9], in [10] and in test [19]. Moreover, the result in test [12], in test [13], in test [18] and in [20] was inactive.

Regarding `CCCCCCOc1ccc(N)cc1`, the outcome in test [1], in test [2], in [16], in [5], in test [17] and in test [6] was inactive. Besides, the outcome in [7], in [8], in [9], in test [10], in test [19] and in test [11] was inactive. Further, the molecule was classed as inactive in [12], in test [13], in test [14] and in [18]. In test [3], the AC50 is 26.8 µM (active).

On to `CCC(=O)C1CC(C(C)C)CC=C1C` (stereo unspecified), for which the result in [1], in test [2], in [16], in [5], in [17] and in test [6] was inactive. The outcome in test [7], in test [8], in test [9], in test [10], in test [19] and in test [13] was inactive. Further, the result in [14] and in test [18] was inactive. In addition, the AC50 in test [3] is 4.33 µM (active).
